Values without a mark were called inactive. Inconclusive results are not listed. Active and inactive are the calls of the source. Calls follow the shape of the dose curve; as a rule, active = well fitted curve in the direction sought with a large enough effect; inconclusive = small, poorly fitted or top-dose-only effect, or another doubt; inactive = no such curve, though single readings can be large; an effect the other way counts as inactive or inconclusive.

In PubChem BioAssay (NCATS) one finds Potency data, which are given here for 29 compounds.

The target in test [1] is Glutathione peroxidase 1 (Homo sapiens) (UniProt P07203). The test is described as follows: Primary qHTS Assay for Inhibitors of Recombinant Selenoprotein Glutathione Peroxidase 1 (GPX1) (AID 1845191). Also: nearly all actives have a fitted effect of over 65% in size. Also: potency is read from the fitted curve at half-maximal effect. The method in brief:
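10 nM GPX1 + cpd, 30 min RT; start w/ 1 mM GSH, 0.5 mM cumene hydroperoxide, 0.5 mM NADPH, 100 nM GR, 0.01% BSA; buffer 50 mM Tris-HCl pH 7.5, 2 mM EDTA, 150 mM NaCl; Fl 340/450, 0 & 15 min.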
Background: Quantitative high-throughput screening tests each substance at several concentrations.

The target in test [2] is Phospholipid hydroperoxide glutathione peroxidase GPX4 (Homo sapiens) (UniProt P36969). Kind of test: Primary qHTS Assay for Inhibitors of Recombinant Selenoprotein Glutathione Peroxidase 4 (GPX4) (AID 1845192). Also: nearly all actives have a fitted effect of over 65% in size. Also: potency is read from the fitted curve at half-maximal effect. The method in brief:
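NADPH consumption, followed by fluorescence at 340/450 nm between 0 and 15 min, reports GPX4 activity via coupled glutathione reductase (100 nM). Enzyme 200 nM was pre-exposed to compound 30 min; 0.5 mM cumene hydroperoxide and 1 mM GSH served as substrates.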

In test [3] the target is Luciferin 4-monooxygenase (Photinus pyralis) (UniProt P08659). Kind of test: Primary firefly luciferase (FLuc) qHTS assay for identification of artifact compounds. (AID 1845220). Also: nearly all actives have a fitted effect of over 60% in size. A digest of the protocol: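 Compounds sat 15 min at room temperature with 10 uM luciferin and 10 uM ATP (pH 7.6 Tris acetate). Firefly luciferase (10 nM final) was then added, and luminescence was read 5 min later. Data normalized to no-enzyme and DMSO controls were Hill-fitted.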

Test [4] has as its system Nanoluciferase (engineered Oplophorus gracilirostris luciferase). Kind of test: Primary Nanoluciferase (NLuc) qHTS assay for identification of artifact compounds. (AID 1845222). Also: potency is read from the fitted curve at half-maximal effect. A digest of the protocol:
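Luminescence from secreted NLuc (filtered, 1:55-diluted S16 cell medium) read 5 min after Nano-Glo substrate; compounds preincubated 15 min, RT. Hill fits of inhibition normalized to DMSO and no-enzyme.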

A short description of test [5]: Primary redox qHTS assay for identification of artifact compounds. (AID 1845223). The method in brief:
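Amplex Red (25 uM) and HRP (250 mU/mL) in HBSS, with compounds for 15 min, then 250 uM DTT for 30 min, room temperature, dark. Fluorescence 525/598 nm read; normalized to DMSO and 10 uM DA3003; Hill fit.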

Sequence of Glutathione peroxidase 1 (Homo sapiens) (P07203 whole entry, looked up): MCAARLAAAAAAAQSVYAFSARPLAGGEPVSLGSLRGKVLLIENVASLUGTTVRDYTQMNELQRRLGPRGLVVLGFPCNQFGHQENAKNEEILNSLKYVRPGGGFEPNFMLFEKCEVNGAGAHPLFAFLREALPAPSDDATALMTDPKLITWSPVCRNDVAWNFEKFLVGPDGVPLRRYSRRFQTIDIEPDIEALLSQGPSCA
Sequence of Phospholipid hydroperoxide glutathione peroxidase GPX4 (Homo sapiens) (P36969 whole entry, looked up): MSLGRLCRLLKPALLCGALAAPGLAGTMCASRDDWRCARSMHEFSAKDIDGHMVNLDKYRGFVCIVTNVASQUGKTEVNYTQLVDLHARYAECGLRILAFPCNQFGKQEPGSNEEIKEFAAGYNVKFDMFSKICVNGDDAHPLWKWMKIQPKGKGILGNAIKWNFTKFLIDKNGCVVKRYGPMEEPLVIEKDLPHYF

As for `CC[C@@H](C)Nc1cc(C(=O)NC2CC3CCC(C2)N3c2ccc(C(=O)C3CC3)cn2)c(C)cc1C(N)=O` (some centres undefined), the Potency in test [1] is 16.3 µM (active); in test [2] it was 5.7 µM (active). In addition, the Potency entry in test [3] and in test [4] was “inactive” each time.

As for `C[C@@H](NC(=O)C(=O)c1c[nH]c2ccc([N+](=O)[O-])cc12)c1ccccc1`, the Potency entry in test [1], in test [2], in test [3], in test [4] and in test [5] was “inactive” each time.

As for `CC1(C)SCCN(S(=O)(=O)c2ccc(Oc3ccncc3)cc2)[C@H]1C(=O)NO`, the Potency entry in test [1], in test [2], in test [3], in test [4] and in test [5] was “inactive” throughout.

As to `COc1cc(N2CCC(N3CCN(C)CC3)CC2)ccc1Nc1ncc(Cl)c(Nc2ccccc2P(C)(C)=O)n1`, the Potency result in test [1], in test [2], in test [3] and in test [4] was “inactive” each time.

`C#CCNCc1cc2cc(OCc3ccccc3)ccc2[nH]1`: the Potency result in test [1], in test [2], in test [3], in test [4] and in test [5] was “inactive” throughout.

On to `COCc1c(Cl)ccc2c1CC[C@H]2c1ncc[nH]1`, for which the Potency entry in test [1], in test [2], in test [3], in test [4] and in test [5] was “inactive” in each case.

In the case of `CC(C)CC(=O)c1c(O)cc2c(c1O)C(CC(C)C)C1=C(O2)C(C)(C)C(=O)C(C)(C)C1=O` (centres undefined), the Potency result in test [1], in test [2], in test [3] and in test [4] was “inactive” throughout.

Turning to `Cc1[nH]c(/C=C2\C(=O)Nc3ccc(F)cc32)c(C)c1C(=O)NCCN1CCCC1`, the Potency result in test [1], in test [2], in test [3] and in test [4] was “inactive” in each case.

As to `C=C1[C@@H](OC(C)=O)CC[C@@]2(C)[C@@H](OC(C)=O)[C@H](OC(C)=O)C3=C(C)C[C@H](OC(=O)C(C)CC)[C@@H]([C@@H](OC(C)=O)[C@H]12)C3(C)C` (some centres undefined), the Potency entry in test [1], in test [2], in test [3] and in test [4] was “inactive” throughout.

As to `C/C=C/[C@@H]1C=C[C@@H]2C[C@H](C)CC[C@H]2[C@]1(C)/C(O)=C1/C(=O)[C@@H](CO)N(C)C1=O`, the Potency result in test [1], in test [2], in test [3] and in test [4] was “inactive” each time.

Regarding `CC(C)(C)OC(=O)c1ncn2c1C(C)(C)Nc1ccccc1-2`, the Potency entry in test [1], in test [2], in test [3], in test [4] and in test [5] was “inactive” throughout.

On to `C=C1C(=O)O[C@@H]2C[C@H](C)[C@@H]3CC(=O)[C@H](O)[C@@]3(C)C[C@H]12`, for which the Potency result in test [1], in test [2], in test [3], in test [4] and in test [5] was “inactive” each time.

For the compound `C/C=C(\C)[C@@H]1C(C)=C[C@@H]2[C@H]([C@@H]1/C=C/C=C/C(=O)O)[C@@H](C)CC[C@@H]2O`, the Potency result in test [1], in test [2], in test [3] and in test [4] was “inactive” each time.

In the case of `Cc1cc(-c2cc(OC(=O)c3ccccc3)ccc2Cl)cc2nnc(Nc3ccc(OCCN4CCCC4)cc3)nc12`, the Potency result in test [1], in test [2], in test [3], in test [4] and in test [5] was “inactive” throughout.

Regarding `O=C1Nc2ccccc2-c2nc3ccccc3c(=O)n2-c2c(O)cccc21`, the Potency entry in test [1], in test [2], in test [3] and in test [4] was “inactive” in each case.

As to `Cc1cc(C)c2c(c1)C(N(Cc1cc(C(F)(F)F)cc(C(F)(F)F)c1)c1nnn(C)n1)CCCN2CC1CCC(C(=O)O)CC1` (centres undefined), the Potency entry in test [1], in test [2], in test [3], in test [4] and in test [5] was “inactive” in each case.

In the case of `COc1cc2c(c(OC)c1CC=C(C)C)C[C@H](c1ccc(O)c(CC=C(C)C)c1O)CO2`, the Potency result in test [1], in test [2], in test [3], in test [4] and in test [5] was “inactive” each time.

In the case of `C=C(C)[C@@H]1CC=C(COC(=O)NC(=O)c2ncn3c(=O)n(C)nnc23)CC1`, the Potency result in test [1], in test [2], in test [3], in test [4] and in test [5] was “inactive” each time.

Consider `C=CC(=O)N1CCN(C(=O)CNc2cc(-c3ccccc3Cl)c(Cl)cc2OC)CC1`, for which the Potency entry in test [1], in test [2], in test [3], in test [4] and in test [5] was “inactive” throughout.

With `CC(C)=C[C@@H]1[C@H](CO[C@@H]2O[C@H](CO)[C@@H](O)[C@H](O)[C@H]2O)C1(C)C`, the Potency entry in test [1], in test [2], in test [3], in test [4] and in test [5] was “inactive” in each case.

Consider `CC1(C(=O)Nc2ccc(F)nc2)CCCN1c1nc(Nc2cc(C3CC3)[nH]n2)c2cccn2n1` (centres undefined), for which the Potency result in test [1], in test [2], in test [3], in test [4] and in test [5] was “inactive” throughout.

For the compound `O=S(=O)(Nc1ccccc1N1CCCCC1)c1ccc(Cl)s1`, the Potency result in test [1], in test [2], in test [3], in test [4] and in test [5] was “inactive” throughout.

As to `Cc1nnc(-c2ccc(-c3ccc(C(=O)Nc4ccc(O)c(N5CCN(C)CC5)c4)cc3)c(C)c2)o1`, the Potency result in test [1], in test [2] and in test [3] was “inactive” each time. In addition, the Potency in test [4] is 1.51 µM (active).

As for `CC(=O)OC1C(=O)C2C3OCC4=C3[C@@](C)(CC[C@@H]4O)CC[C@]2(C)[C@H]1C(C)C` (some centres undefined), the Potency result in test [1], in test [2], in test [3] and in test [4] was “inactive” each time.

`CN1CC[C@@H](c2c(O)cc(O)c3c(=O)cc(-c4ccc(C(F)(F)F)cc4Cl)oc23)[C@@H]1CO`: the Potency entry in test [1], in test [2], in test [3] and in test [4] was “inactive” throughout.

As for `CCC(C)/C=C(C)/C=C/C1=CC2=C(Cl)C(=O)C(C)(OC(C)=O)C(=O)C2(O)C(OC)O1` (centres undefined), the Potency result in test [1], in test [2], in test [3], in test [4] and in test [5] was “inactive” throughout.

`CCCc1cc(C)[nH]c(=O)c1CNC(=O)c1cc(-c2ccc(N3CCN(C(C)C)CC3)nc2)cc2c1cnn2C(C)C`: the Potency result in test [1], in test [2], in test [3], in test [4] and in test [5] was “inactive” throughout.

On to `C=C1/C(=C/C=C2\CCC[C@]3(C)[C@@H]([C@H](C)/C=C/[C@@H](C)C(C)C)CC[C@@H]23)C[C@@H](O)C[C@@H]1O`, for which the Potency entry in test [1], in test [2], in test [3], in test [4] and in test [5] was “inactive” each time.

Take `C=C1C(=O)O[C@@H]2C[C@]3(C)[C@@H](CCC(C)O)[C@@H]3C[C@H]12` (some centres undefined): the Potency result in test [1], in test [2], in test [3], in test [4] and in test [5] was “inactive” throughout.
